The labels stand for the following.
T1: UNK ZnF1-3 (human, UniProt Q9C0B0 31-174)
T1 sequence: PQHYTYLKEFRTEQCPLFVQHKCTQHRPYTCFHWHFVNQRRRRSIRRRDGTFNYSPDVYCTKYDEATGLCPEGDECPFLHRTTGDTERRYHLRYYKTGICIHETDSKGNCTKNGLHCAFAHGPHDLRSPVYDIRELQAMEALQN

B1: 107145582_107145702_897_CDS_ENSG00000125266_ENST00000245323|human|control|control (ssRNA)
RNA: GGGAGUUCUACAGUCCGACGAUCGAGCGACAGCGUGGUCGUGUGCUGCGGCGAGUGCUUCCUGUGUCUCCUCCGGUACUUCAGCAAGAGGACCACCAGCGUGAUGAUGAUGACGAUGAAGAUGAUGCAUCCUGAAGCAAUCCCCAACAGAGGAUUGAGCAUCA
B2: chr9:115598534:115598535:+_ENSG00000148158_ENST00000374232|hu_mus|FALSE|FALSE (ssRNA)
RNA: GGGAGUUCUACAGUCCGACGAUCCAGCUUAUAGCCUCCGGUGACGUGCUUGACUGACUCACCCACUCUGCUCAGCAAUGCUAUCCCUUGCUUCUUGUAGGCAUUCAGGUCCUUAGCAGUGAGGAACACAUUGAAGUGUUCAUUCAACAGAGGAUUGAGCAUCA
B3: chrX:165757501:165757502:-_ENSMUSG00000031352_ENSMUST00000112115|mus_hu|FALSE|FALSE (ssRNA)
RNA: GGGAGUUCUACAGUCCGACGAUCGCAGGAGCAGAUGGAGACAAACCCAUGGCUGGAAACAGUGUUGACUGUAAACAAUUUUAAAUUUCCACCUGCUCCAGCCCGUGGUCCCCAGACCAAACCGGCCGCGGCCAGCCUGCCCUUCAACAGAGGAUUGAGCAUCA
B4: chr10:33190432:33190433:-_ENSG00000150093_ENST00000302278|hu_mus|hu_hu_hu_mus_True|58_98 (ssRNA)
RNA: GGGAGUUCUACAGUCCGACGAUCUACAUUUUCCAAACCUGCACAUGAAUAAAACCCUGGCCACAGAGCCCCAAAACUACCUAACUGUGACUAAGAUGCUGCUGCUGUGAGCUUGGUGUUGCAAAAUCCGCCUGAGUAGGAUUCCAACAGAGGAUUGAGCAUCA
B5: 10529348_10532452_191_CDS_ENSG00000160049_ENST00000377038|human|control|control (ssRNA)
RNA: GGGAGUUCUACAGUCCGACGAUCCAGGGUGACUGGUGUCAGGGACUUAUCAAUGGCCAGAAUGUCACAGGCCUUGCUCCUCAGGUCUUCGAGGCAGGAGGCGGCCACGCCGUGCUGUUCGCGGCUGUAGUUGCGGCGCAGCAGCAACAGAGGAUUGAGCAUCA
B6: 105048333_105048453_1516_3pUTR_ENSG00000148798_ENST00000369849|human|control|control (ssRNA)
RNA: GGGAGUUCUACAGUCCGACGAUCAGCAUUAACUUUUUCAAAGCAAUGGAAUUAUAUUUUUUGGCUUGAAAUGGUGGUUUCUUCUAUAUUUGAUUUCUCGGUUUUCUUAGUAGAUAUUACUGUCUCCUCUAAUAUUUCUUCAAACAACAGAGGAUUGAGCAUCA
B7: chr8:13147844:13147845:+_ENSMUSG00000031446_ENSMUST00000016680|mus_hu|FALSE|FALSE (ssRNA)
RNA: GGGAGUUCUACAGUCCGACGAUCUACAAUAUUAACAAUCUCUAGACACAACGAACUUAUAAGAAAAAAAAAAUAGAAAUCUGUUUGGUCUUUCUUAGACCACAUAUCAUGGAACUCAUAAAUGAAAAUUUUCAAAGAUAGAAACAACAGAGGAUUGAGCAUCA
B8: 24223610_24223730_1957_3pUTR_ENSG00000173960_ENST00000309033|human|control|control (ssRNA)
RNA: GGGAGUUCUACAGUCCGACGAUCUUUUGAAAGAAAAUAAAAUGGAAAGGGAAUAGGCUUUUUAGAAAGAUAAUUUUCUUUUAUUACAUUUUUAUAAAGUGUAGAAAUGUGAGUAGGCAGAUUAAUCUUGAUACUAUACUGAGCCAACAGAGGAUUGAGCAUCA
B9: chr1:60041781:60041782:+_ENSMUSG00000041040_ENSMUST00000036540|mus_hu|mus_mus_mus_hu_False|1_38 (ssRNA)
RNA: GGGAGUUCUACAGUCCGACGAUCAAGUUUACAAUAGUAAAGUAAAUGCAGUAGUGGCAAAUUUUCUUUUAUUUUCCUUCACAAAAGAAAAUCUUUAGAUCUCAGUUCUAGUCUUGGACAUAGUGAAAGCUAUAAAUGCCACUGCAACAGAGGAUUGAGCAUCA
B10: chr12:86641468:86641469:-_ENSMUSG00000034290_ENSMUST00000040992|mus_mus|FALSE|FALSE (ssRNA)
RNA: GGGAGUUCUACAGUCCGACGAUCGCAAUAUUAAGAGAGAUAGCCAACCUUUUUUUUGGGGGGGGGGUUUGGUUAAAUGAAACAAUAUUAAUUUAGCUGUGUGUAGUACAGAGGAUAUGGUACUUAUCAAAGGAGCUGCUGUGGCAACAGAGGAUUGAGCAUCA
B11: chr4:125586161:125586162:-_ENSG00000151458_ENST00000504087|hu_hu|FALSE|FALSE (ssRNA)
RNA: GGGAGUUCUACAGUCCGACGAUCUUGUGUAGUGGCAACAGCUGAUUUAUAAAAUUUAAAGAUUUUAAUUUCAAAAAUAUCUAUUAAGGAGUUUUAUAUUUGGAGGACAAUUUUUACUUUUUAAUGGAGCAGAAGCCAUUUUCACAACAGAGGAUUGAGCAUCA
B12: chrX:147030410:147030411:+_ENSG00000102081_ENST00000218200|hu_mus|FALSE|FALSE (ssRNA)
RNA: GGGAGUUCUACAGUCCGACGAUCACUUCAUGCCCUGUGCCAUCUUGCCUACUAUUUGUCUUUGGCCUAACAAAGUUUUCUAAAAUGGAGUAAGAAUUACGGAAAUGGUAGAGGAAAUAUAACUUCGGAAUUAUGUAGCUUAUUCAACAGAGGAUUGAGCAUCA
B13: chr4:125586161:125586162:-_ENSG00000151458_ENST00000504087|hu_hu|motif|central (ssRNA)
RNA: B11 RNA with U81G, A82G
B14: chr4:17841332:17841333:+_ENSG00000109805_ENST00000514176|hu_hu|FALSE|FALSE (ssRNA)
RNA: GGGAGUUCUACAGUCCGACGAUCCUUUUGUAUAGACUCGAAUUUCUGGCGAGCACGGACUUGUUAAGAUCUCAUUGCAAAUUUUCAUAGCCAAAUUGUCAUGUACUGUUAAGGCCUGAUAAUCUUGGGAAGUCUUGGCCUGAGCAACAGAGGAUUGAGCAUCA

Positions count from the first letter of the chain named. The full ranking holds about 24,000 sequences; the median of “enrichment r” is about 0.99, and the highest 2% start at about 3.7. The list comes from a sample in which the highest values are over-represented; it also holds similar and randomly drawn sequences.

The assay has as its target T1, UNK ZnF1-3. Put plainly: nsRBNS (natural sequence RNA bind-n-seq); RBNS binding buffer (assumed for nsRBNS): 25 mM Tris pH 7.5, 150 mM KCl, 3 mM MgCl2, 0.01% Triton X-100, 500 ug/ml BSA, 20 U/ml SUPERase-In, 4 C; UNK is unkempt and MSI1 is Musashi-1; names of the RNAs are library labels; protein concentration not given here; high values mean tight binding.
With B1, the binding signal was determined as 1.32 enrichment R. The figure for B2 is 0.557 enrichment R; for B3 it is 0.781 enrichment R. With B4 the figure was 1.55 enrichment R; with B5, 0.999 enrichment R; with B6, 4.33 enrichment R. With B7 the figure was 3.59 enrichment R; with B8, 3.4 enrichment R. The molecule B9 gave a binding signal of 0.52 enrichment R. B10 showed a binding signal of 3.28 enrichment R. The figure for B11 is 4.35 enrichment R; for B12 it is 1.78 enrichment R; for B13 it is 4.45 enrichment R. The figure for B14 is 0.957 enrichment R.

Source of the values: publication PMC12136788.
